From PubChem BioAssay (EPA / NIEHS)
Where “and” joins values, the source holds several entries; their conditions need not be identical. Equal entries are not always repeated. Records with an inconclusive call do not appear. Calls of active or inactive are those of the source. The calls were made as follows, unless noted: active = hit-call score of the fitted dose curve at least 0.9, where 1 is the maximum; inconclusive = response in the unintended direction; inactive = score below 0.9.

Tests used:
TIMP1, TIMP1 (gene 7076) = experiment: LTEA_HepaRG_TIMP1: Life Technologies and Expression Analysis (LTEA) Assay for TIMP1 using HepaRG (AID 2283534; active = hit-call score of the fitted dose curve at least 0.9, where 1 is the maximum; inactive = score below 0.9); settings: mRNA level, 48 h; actives raise or lower the signal
Summary of the method: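 Readout is TIMP1 mRNA level measured by qRT-PCR and normalized to three housekeeping genes. Human HepaRG cells were treated for 48 h in duplicate at eight concentrations up to 100 uM (0.5% DMSO); gain or loss fitted against DMSO.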

[1] = read-out: Tumor necrosis factor receptor 1 (TNFRSF1A), TNFRSF1A (gene 7132); experiment: LTEA_HepaRG_TNFRSF1A: Life Technologies and Expression Analysis (LTEA) Assay for Tumor necrosis factor receptor 1 (TNFRSF1A) using HepaRG (AID 2283535; active = hit-call score of the fitted dose curve at least 0.9, where 1 is the maximum; inactive = score below 0.9); settings: mRNA level, 48 h; actives raise or lower the signal
Summary of the method: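 Read-out is TNFRSF1A transcript level by TaqMan qRT-PCR, normalized to three housekeeping genes, scored as gain or loss of signal versus 0.5% DMSO. Human HepaRG cells received test chemicals for 48 h at up to 100 uM (half-log series).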

[2] = read-out: Thyroid Hormone Responsive (THRSP), THRSP (gene 7069); experiment: LTEA_HepaRG_THRSP: Life Technologies and Expression Analysis (LTEA) Assay for Thyroid Hormone Responsive (THRSP) using HepaRG (AID 2283536; active = hit-call score of the fitted dose curve at least 0.9, where 1 is the maximum; inactive = score below 0.9); settings: mRNA level, 48 h; actives raise or lower the signal
Summary of the method: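 qRT-PCR read-out (Fluidigm TaqMan), housekeeping-normalized (ACTB/GAPDH/POLR2A). HepaRG, 48 h chemical exposure, 8-pt half-log series from 100 uM in 0.5% DMSO, duplicates. Bidirectional curve fit vs 0.5% DMSO baseline.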

[3] = read-out: Cellular tumor antigen p53 (Homo sapiens) (UniProt P04637); experiment: LTEA_HepaRG_TP53: Life Technologies and Expression Analysis (LTEA) Assay for Tumor Protein P53 (TP53) using HepaRG (AID 2283537; active = hit-call score of the fitted dose curve at least 0.9, where 1 is the maximum; inactive = score below 0.9); settings: mRNA level, 48 h; actives raise or lower the signal
Summary of the method: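 Differentiated HepaRG cells in serum-free induction medium exposed 48 h in duplicate to 8 half-log concentrations, top 100 uM, 0.5% DMSO. TP53 mRNA by TaqMan qRT-PCR (Fluidigm), normalized to ACTB, GAPDH, POLR2A; fitted bidirectionally versus DMSO.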

[4] = read-out: UDP glucuronosyltransferase (UGT1A6), UGT1A6 (gene 54578); experiment: LTEA_HepaRG_UGT1A6: Life Technologies and Expression Analysis (LTEA) Assay for UDP glucuronosyltransferase (UGT1A6) using HepaRG (AID 2283539; active = hit-call score of the fitted dose curve at least 0.9, where 1 is the maximum; inactive = score below 0.9); settings: mRNA level, 48 h; actives raise or lower the signal
Summary of the method: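 HepaRG, 48 h post-plating switch to serum-free induction medium; chemical 48 h, 100 uM top, half-log x8, duplicate, 0.5% DMSO. Phenobarbital 1mM induction control. UGT1A6 mRNA by TaqMan qRT-PCR; gain/loss fit vs DMSO.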

[5] = read-out: X-box binding protein 1 (XBP1), XBP1 (gene 7494); experiment: LTEA_HepaRG_XBP1: Life Technologies and Expression Analysis (LTEA) Assay for X-box binding protein 1 (XBP1) using HepaRG (AID 2283540; active = hit-call score of the fitted dose curve at least 0.9, where 1 is the maximum; inactive = score below 0.9); settings: mRNA level, 48 h; actives raise or lower the signal
Summary of the method: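 Transcript levels of XBP1, measured by qRT-PCR and normalised to three housekeeping genes, were fitted bidirectionally relative to 0.5% DMSO controls. Human HepaRG cells received eight-point half-log dilutions from 100 uM for 48 h.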

[6] = LTEA_HepaRG_LDH_cytotoxicity: Cytotoxicity Assessment in the Life Technologies and Expression Analysis (LTEA) Assay (AID 2283563);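 as to AC50: LDH activity released into spent culture medium as a marker of cell death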
Summary of the method: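 Cells were thawed and plated for 48 h. Medium was then replaced with serum-free induction medium. Chemicals (8 half-log points, maximum 100 uM, 0.5% DMSO) were added in duplicate for 48 h, after which spent medium was assayed for LDH.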

[7] = TOX21_p53_BLA_p2_viability: Viability Assessment in the Tox21 HCT-116 p53 Agonism Beta-lactamase Assay, Phase 2 (AID 2283591);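 also: compound exposure lasted 16 h at 37 °C; actives lower the ATP signal meaning cytotoxicity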
Summary of the method: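 HCT116 p53-bla cells, 4000/well, dosed after 5 h plating (217-fold dilution of DMSO stocks) and incubated 16 h at 37C. Viability taken as cellular ATP by CellTiter-Glo luminescence after 30 min RT; signal loss marks cytotoxicity.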

[8] = target: Cellular tumor antigen p53 (Homo sapiens) (UniProt P04637); experiment: TOX21_p53_BLA_p2_ratio: Tox21 HCT-116 p53 Agonism Beta-lactamase Assay, Ratio, Phase 2 (AID 2283592)
Summary of the method: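 Plated HCT116 p53-bla cells (4000/well) received compound after 5 h, then 16 h at 37C/5% CO2. CCF4-AM added, 2 h RT. Ratio of 460 to 530 nm emission taken as the p53 reporter signal.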

[9] = TOX21_p53_BLA_p3_viability: Viability Assessment in the Tox21 HCT-116 p53 Agonism Beta-lactamase Assay, Phase 3 (AID 2283593);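 also: cells exposed to compound for 16 h before reading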
Summary of the method: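 HCT116 cells, 4000/well, dosed 5 h after plating by pin transfer (217-fold dilution from DMSO stock) and incubated 16 h at 37C, 5% CO2. Viability read as ATP luminescence with CellTiter-Glo after 30 min at room temperature.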

[10] = target: Cellular tumor antigen p53 (Homo sapiens) (UniProt P04637); experiment: TOX21_p53_BLA_p3_ratio: Tox21 HCT-116 p53 Agonism Beta-lactamase Assay, Ratio, Phase 3 (AID 2283596)
Summary of the method: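 Cells were seeded at 4000/well, rested 5 h at 37C, then dosed with DMSO compound solutions (217-fold dilution) for 16 h. CCF4-AM substrate was loaded for 2 h at room temperature, and the 460/530 nm emission ratio was fitted for gain of signal versus DMSO.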

[11] = TOX21_p53_BLA_p4_viability: Viability Assessment in the Tox21 HCT-116 p53 Agonism Beta-lactamase Assay, Phase 4 (AID 2283597);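 also: hits lower the luminescence signal meaning cytotoxicity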
Summary of the method: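 Readout: ATP luminescence (CellTiter-Glo), measured 30 min after reagent addition at RT. The reagent followed a 2 h CCF4-AM incubation, and the cells had been exposed to compound for 16 h at 37C.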

[12] = target: Cellular tumor antigen p53 (Homo sapiens) (UniProt P04637); experiment: TOX21_p53_BLA_p5_ratio: Tox21 HCT-116 p53 Agonism Beta-lactamase Assay, Ratio, Phase 5 (AID 2283599)
Summary of the method: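 HCT-116 p53-bla cells (4000/well) plated 5 h, dosed with compound (217-fold DMSO dilution) for 16 h at 37 C; CCF4-AM substrate 2 h at room temperature. Activity is the 460/530 nm emission ratio (405 nm excitation), fitted in gain-of-signal direction versus DMSO.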

[13] = TOX21_p53_BLA_p5_viability: Viability Assessment in the Tox21 HCT-116 p53 Agonism Beta-lactamase Assay, Phase 5 (AID 2283600)
Summary of the method: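 Workflow: seed 4000 cells per well, wait 5 h, add compounds (DMSO, 217-fold dilution), incubate 16 h, load CCF4-AM 2 h, add CellTiter-Glo, read luminescence after 30 min.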

[14] = target: Cellular tumor antigen p53 (Homo sapiens) (UniProt P04637); experiment: TOX21_p53_BLA_p4_ratio: Tox21 HCT-116 p53 Agonism Beta-lactamase Assay, Ratio, Phase 4 (AID 2283601)
Summary of the method: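 HCT-116 p53 beta-lactamase reporter cells (4000/well) preincubated 5 h, then compound (217-fold dilution of DMSO stock) for 16 h at 37C. CCF4-AM substrate added 2 h at room temperature; 460/530 nm emission ratio fitted upward versus DMSO.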

[15] = Tanguay_ZF_120hpf_MORT_legacy: (Legacy) Oregon State University Tanguay Lab 120 Hour Post-fertilization zebrafish Assay for Mortality (AID 2283633);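 as to AC50: fitted as increase in binary mortality versus DMSO negative control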
Summary of the method: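 5D WT zebrafish, chorion removed 4 hpf; 1 embryo/well from 6 hpf; static exposure to 120 hpf, 28C, dark, sealed. Final DMSO 0.64%. Readout: binary mortality, brightfield, 24 + 120 hpf; DMSO as negative control.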

[16] = Tanguay_ZF_120hpf_YSE_legacy: (Legacy) Oregon State University Tanguay Lab 120 Hour Post-fertilization zebrafish Assay for Yolk Sac Edema (AID 2283634);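 as to AC50: actives raise the incidence of yolk sac edema above the DMSO baseline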
Summary of the method: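 Dechorionate (pronase, 4 hpf) → place one 6 hpf embryo per well → static compound exposure, sealed and foil-covered, 28C, to 120 hpf → record yolk sac edema as present or absent. Final DMSO 0.64%.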

[17] = Tanguay_ZF_120hpf_AXIS_legacy: (Legacy) Oregon State University Tanguay Lab 120 Hour Post-fertilization zebrafish Assay for Body Axis Malformation (AID 2283635);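 as to AC50: potency for an increased fraction of larvae scored with body axis malformation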
Summary of the method: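 Chorion is removed with pronase at 4 hpf, then single 6 hpf embryos are dosed (final DMSO 0.64%) and held statically at 28C in sealed, foil-covered plates. At 120 hpf body axis malformation is recorded as present or absent.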

[18] = Tanguay_ZF_120hpf_EYE_legacy: (Legacy) Oregon State University Tanguay Lab 120 Hour Post-fertilization zebrafish Assay for Eye Malformation (AID 2283636);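 also: binary presence or absence of eye malformation scored by brightfield in 120 hpf larvae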
Summary of the method: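 5D wild-type embryos, pronase-dechorionated at 4 hpf; static exposure 6–120 hpf, 28C, dark; DMSO 0.64% final; 5uM trimethyltin chloride positive control. Binary eye-defect scoring at 120 hpf; dead embryos not scored.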

[19] = read-out: UDP glucuronosyltransferase (UGT1A1), UGT1A1 (gene 54658); experiment: LTEA_HepaRG_UGT1A1: Life Technologies and Expression Analysis (LTEA) Assay for UDP glucuronosyltransferase (UGT1A1) using HepaRG (AID 2283538; active = hit-call score of the fitted dose curve at least 0.9, where 1 is the maximum; inactive = score below 0.9); settings: mRNA level, 48 h; actives raise or lower the signal
Summary of the method: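 mRNA induction or loss of UGT1A1, by TaqMan qRT-PCR, in duplicate HepaRG wells after 48 h exposure to half-log dilutions topping at 100 uM; DMSO (0.5%) served as baseline.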

Measured: AC50

Cellular tumor antigen p53 (Homo sapiens), sequence (P04637 whole entry, looked up): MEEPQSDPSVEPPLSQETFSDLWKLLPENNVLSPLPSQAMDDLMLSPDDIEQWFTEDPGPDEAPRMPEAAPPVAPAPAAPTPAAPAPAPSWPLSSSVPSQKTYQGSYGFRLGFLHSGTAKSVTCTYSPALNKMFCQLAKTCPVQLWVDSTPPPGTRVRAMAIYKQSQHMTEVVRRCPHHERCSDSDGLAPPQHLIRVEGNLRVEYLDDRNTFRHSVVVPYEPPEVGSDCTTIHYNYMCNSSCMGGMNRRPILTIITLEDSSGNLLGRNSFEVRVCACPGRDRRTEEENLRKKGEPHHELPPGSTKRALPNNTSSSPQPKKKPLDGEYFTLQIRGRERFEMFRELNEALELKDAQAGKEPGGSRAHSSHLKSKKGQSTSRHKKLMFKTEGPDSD

CCOC(=O)CC(SP(=O)(OC)OC)C(=O)OCC (stereo not drawn)
active: [17] 16.5 µM | [18] 12.1 µM
not listed: [19]
inactive: all other assays above

CCNc1nc(Cl)nc(NC(C)(C)C#N)n1
active: [19] 3.53 µM
not listed: [8] | [10] | [13] | [17]
inactive: all other assays above

N#CSCSC#N
active: [2] 50 µM | [6] 75.7 µM | [7] 54.8 µM and 70.4 µM | [8] 19 µM and 15.5 µM | [9] 60.7 µM and 78.2 µM | [10] 14.9 µM and 8.68 µM | [11] 51.1 µM and 61.9 µM | [12] 18.8 µM and 15.9 µM | [13] 66.3 µM and 68.4 µM | [14] 36.5 µM and 18.1 µM | [15] 34.6 µM
inactive: TIMP1, TIMP1 (gene 7076) | [1] | [3] | [19] | [4] | [5] | [16] | [17] | [18]

CCOP(=O)(NC(C)C)Oc1ccc(SC)c(C)c1 (stereo not drawn)
active: [19] 50 µM | [16] 24.8 µM | [17] 22.1 µM | [18] 14.6 µM
inactive: all other assays above

CCCCN(CC)c1c([N+](=O)[O-])cc(C(F)(F)F)cc1[N+](=O)[O-]
active: [19] 32.2 µM
not listed: [7] | [14]
inactive: all other assays above

CNC(=O)ON=C(SC)C(=O)N(C)C
inactive: all assays above
